The list is not random: actives were taken first. Their share in the collection is about 3.9%.
CDK5 inh: CDK5/p35 (human) kinase inhibition; AID 488839; Q00535+Q15078; inhibition, % at 10 µM; Recombinant CDK5/p35, ADP-Glo luminescence, 60 min; 0.01% of 330,000 active;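 active = highest replicate inhibition of at least 50% and at least 75% of replicates reaching 50%; inconclusive = only one of the two criteria met; inactive = both criteria failed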;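 also: plate controls were DMSO neutral control for no effect and GW8510 at 10 µM for full effect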
SUMO Mot1 rescue: blocks SUMOylation pathway, rescuing yeast Mot1-301 growth; S. cerevisiae Mot1-301 growth rescue, ATP luminescence, 38.5C; percent above DMSO median, 100 means doubled; growth rescue, % at 18.8 µM; 1% of 320,000 active; AID 2716;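 active = every valid replicate shows activation above 250% relative to neutral control wells; inactive = the rest, any valid replicate at or below 250%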;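 also: OY570 slx delta 5 strain wells were the positive control but not used for scaling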
NSD2 HMT inh: inhibitors of human histone methyltransferase NSD2. O96028. NSD2 peptide methylation, AlphaScreen, 120 min. inhibition, % at 12.5 µM. 0.54% of 310,000 active. AID 743445; in the data active = inhibition above about 50%
N-glyco inh: blocks N-linked glycosylation in D54 reporter cells. D54 ERlucT glycosylation luciferase reporter, 24 h; percent of 100 nM tunicamycin response. reporter increase, % at 12.5 µM. 0.23% of 360,000 active. AID 588692;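 active = mean luciferase reporter signal, scaled so untreated is 0 and the glycosylation-blocking control 100, at or above a set limit in every replicate; inconclusive = mean reaches the limit but not every replicate does; inactive = mean below the limit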;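 also: luciferase carries N-glycosylation sites so blocking glycosylation raises the light; 0% = median of neutral control wells and 100% = median of 100 nM tunicamycin wells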
ALR H2O2 inh: blocks human ALR sulfhydryl oxidase activity; P55789; purified ALR, DTT oxidation, H2O2 HRP-luminol luminescence; inhibition, % (no concentration beside the values); 3.8% of 290,000 active;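 active = mean replicate inhibition above about 79%, with every replicate also reaching it, limit read from the data; inconclusive = only one of the two criteria met; inactive = mean below limit and not every replicate reaching it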
Target sequence (P55789 whole entry, looked up): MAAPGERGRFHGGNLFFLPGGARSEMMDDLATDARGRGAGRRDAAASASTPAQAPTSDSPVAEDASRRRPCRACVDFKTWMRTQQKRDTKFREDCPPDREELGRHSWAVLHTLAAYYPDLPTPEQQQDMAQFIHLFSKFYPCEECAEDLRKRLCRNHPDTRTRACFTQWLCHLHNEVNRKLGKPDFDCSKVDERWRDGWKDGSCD
CASP6 VEID inh: inhibitors of human caspase-6; inhibition, % at 12.5 µM; P55212; purified caspase-6, Z-VEID-R110 cleavage fluorescence; 0.53% of 350,000 active;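 active = mean inhibition across replicates at least about 35%, with every replicate also reaching that limit, limit read from the data; inconclusive = only one of the two criteria met; inactive = neither criterion met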;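 also: 0% = median of neutral control wells and 100% = no fluorescence left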
Target sequence (P55212 24-179 limits assumed): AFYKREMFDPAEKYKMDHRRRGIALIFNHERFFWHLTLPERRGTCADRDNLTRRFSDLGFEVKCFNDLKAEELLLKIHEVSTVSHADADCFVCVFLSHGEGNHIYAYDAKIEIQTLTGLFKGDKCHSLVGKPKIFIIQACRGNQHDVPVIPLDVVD
Target sequence (P55212 194-293 limits assumed): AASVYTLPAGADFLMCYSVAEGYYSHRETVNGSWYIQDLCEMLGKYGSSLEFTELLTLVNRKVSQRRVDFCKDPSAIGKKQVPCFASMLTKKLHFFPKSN
Numbers without * were called inactive; ? = inconclusive; / = no result given.

SMILES	CDK5 inh	SUMO Mot1 rescue	NSD2 HMT inh	N-glyco inh	ALR H2O2 inh	CASP6 VEID inh
Cc1ccc(N2C(=O)Cc3ccccc3C2=O)cc1	0.8	-18.2	-5.1	-0.6	10.4	49.7*
O=C(Nc1ccc(Cl)cc1)Nc1cccnc1	0.6	-5.3	-2.3	-1.2	-4.7	-1.0
O=C(Nc1ccc(CN2CCOCC2)cc1)c1cc2ccccn2n1	0.1	8.8	/	-21.3	84.9*	-3.1
CCN1C(=O)c2cccc3c(S(=O)(=O)Nc4ncccc4C)ccc1c23	1.9	346.1	/	11.8	-18.4	/
CC1(C)CC(=O)C2=C(C1)Nc1ccccc1NC2c1cccc(F)c1 (centres undefined)	-0.7	-2.9	-0.6	3.6	99.1*	0.1
O=C(NCc1cc(C(F)(F)F)ccc1Cl)c1cccc2c1C(=O)c1ccc(-c3ccc(OC(F)(F)F)cc3)cc1S2(=O)=O	/	-6.1	/	/	-2.1	/
O=C(Cc1ccc(Cl)cc1)NNC1CC(=O)N(c2ccc3ccccc3c2)C1=O (centres undefined)	0.0	289.0*	1.4	0.3	0.4	-0.2
O=C(Cc1ccc(Br)cc1)N1CCN(c2ccccc2)CC1	0.3	158.1	21.5	-1.2	97.6*	/
Oc1ccc(C2CNCc3sccc32)cc1O (centres undefined)	0.1	20.5	/	0.2	97.7*	/
COc1cc(NC(=O)Cc2cccs2)cc(OC)c1	-1.0	-0.1	/	0.2	-8.8	/
COc1ccc(C(=O)c2ccc(OC)cc2OC)cc1	0.6	25.9	-4.5	12.0	2.7	-0.7
Cc1ccc2nc(SCC(=O)Nc3cccc(Cl)c3)nc(=O)n2c1	-1.0	-23.6	-3.2	0.6	97.3*	0.8
CN(C)c1ncnc2c1ncn2C1OC(CO)C(O)C1O (centres undefined)	0.5	277.2*	5.9	-13.3	4.4	/
CC(C)C(=O)Nc1cccc(S(=O)(=O)NC2=NCCC2)c1	/	/	0.5	5.8	/	-4.2
CN(Cc1cccnc1)C(=O)c1ccc2nc(Cc3ccccc3F)oc2c1	-0.6	-3.0	-5.7	-3.4	96.8*	-2.8
CCNC(=O)C[C@H]1CC[C@H]2[C@@H](COc3ccc(NC(=O)Cc4ccccc4)cc3C(=O)N2C)O1	/	/	/	/	/	-0.4
COc1ccccc1C(=O)NC1=NCCS1	/	/	0.9	/	/	/
N[C@@H](Cc1cc(I)c(O)c(I)c1)C(=O)O	-0.8	13.9	/	-1.2	0.2	44.0*
CCC(=O)N(C)C[C@@H]1Oc2cc(C#Cc3ccccc3)ccc2S(=O)(=O)N([C@@H](C)CO)C[C@@H]1C	/	/	/	/	/	0.4
CCCC#Cc1cnc2c(c1)C(=O)N([C@H](C)CO)C[C@@H](C)[C@@H](CN(C)C(=O)Nc1c(C)noc1C)O2	/	/	/	/	/	-0.6
CC=Cc1ccc2n(c1=O)C[C@H]1[C@H](CO)[C@@H](C(=O)NCCc3ccccc3)N(C(C)=O)[C@@H]21 (mixture of isomers)	/	/	/	/	/	-0.5
O=C(O)c1ccc(/C=N/n2c(C3CCCCC3)n[nH]c2=S)cc1	1.1	-11.0	0.6	-1.6	97.6*	-5.9
O=C(C[C@H]1CC[C@@H]2[C@H](COC[C@H](O)CN2CC2CCCCC2)O1)NCC1CC1	/	/	/	/	/	1.0
COc1cc(OC)c2ccc(=O)oc2c1C(CC(=O)N1CCOCC1)c1ccc(N(C)C)cc1 (centres undefined)	-2.3	-9.2	/	3.3	98.0*	/
CCN(CC)c1ccc(/C=N/N2CCOCC2)cc1	1.9	-10.7	5.5	-2.9	98.6*	/
SMILES	CDK5 inh	SUMO Mot1 rescue	NSD2 HMT inh	N-glyco inh	ALR H2O2 inh	CASP6 VEID inh
O=C1Cc2cc(S(=O)(=O)N3CCN(c4ccc(C(=O)O)cc4)CC3)ccc2N1	/	/	/	1.7	/	38.0*
Cc1cccc2nc(-c3ccco3)c(Nc3ccc4c(c3)OCO4)n12	-0.7	-3.7	7.5	-4.6	99.5*	1.0
COc1cc(C2Nc3ccccc3NC3=C2C(=O)CC(C)(C)C3)cc(OC)c1OC (centres undefined)	-0.1	21.0	0.4	1.9	74.5	5.5
COc1cc(SC)ccc1C(=O)OC(C)C(=O)NC1CCCC1 (centres undefined)	-2.1	/	-1.1	0.1	/	37.8*
COc1cc(C=NNC(=O)CN2CCN(Cc3ccc(C)cc3)CC2)cc(OC)c1O	/	/	8.0	/	/	/
COC(=O)C[C@@H]1CC[C@H]2[C@H](COc3ccc(NC(=O)c4ccc(F)cc4)cc3C(=O)N2C)O1	/	/	/	/	/	-1.7
C[C@H](CO)N1C[C@H](C)[C@@H](CN(C)S(=O)(=O)c2ccc(Cl)cc2)OCCCC[C@H](C)Oc2ccc(NC(=O)NC3CCCCC3)cc2C1=O	/	/	/	/	/	-0.7
COc1cc(OC)c(C2SCCS2)c(OC)c1	-1.0	-6.5	0.8	1.4	98.9*	/
O=C(c1cccc(F)c1)N1CC(=O)N2[C@H](CO)[C@@H](c3ccc(-c4ccccc4F)cc3)[C@@H]2C1	/	/	/	/	/	2.1
Cc1csc(Nc2ccccc2)[n+]1C	0.8	183.2	2.9	0.6	98.0*	2.2
Cc1noc(C)c1S(=O)(=O)Nc1ccc2c(c1)CC(=O)N([C@@H](C)CO)C[C@@H](C)[C@H](CN(C)Cc1ccc(C(=O)O)cc1)O2	/	/	/	/	/	-0.9
CCCCN=C(NNc1ccc(Br)cc1)C(=O)OCC	-0.9	126.5	2.3	1.0	99.2*	1.9
O=C(Nc1ccc2c(c1)OCCO2)N1CCN(c2ccccc2)CC1	0.4	3.4	2.0	-1.4	90.5*	/
CC(C)Cn1c(-c2csc3ccccc23)n[nH]c1=S	1.8	32.9	4.1	-1.2	94.6*	/
Cc1ccc(-c2nc(Cl)nc3ccccc23)cc1	-0.9	33.4	-3.8	-4.0	-28.5	-4.5
CCOC(=O)C1=C(CS(=O)(=O)c2ccc(F)c(C)c2)NC(=O)NC1c1ccc(O)c(O)c1 (centres undefined)	-0.7	-14.3	/	0.0	98.4*	2.3
CC(C)CN(C(=O)CN1CCN(c2ccc(O)cc2)CC1)c1c(N)n(CC(C)C)c(=O)[nH]c1=O	0.5	0.5	-0.3	1.0	99.5*	20.6
N#Cc1ccc(CSc2ccc(S(=O)(=O)N3CCCC3)cn2)cc1	1.9	4.6	-3.5	0.0	92.6*	4.3
C[C@@H]1CN([C@H](C)CO)C(=O)c2cccc(N(C)C)c2O[C@@H]1CN(C)Cc1ccc(Oc2ccccc2)cc1	/	/	/	/	/	-2.4
C[C@@H](O)C#Cc1ccc2c(c1)O[C@H](CN(C)C(=O)C1CCC1)[C@@H](C)CN([C@@H](C)CO)S2(=O)=O	/	/	/	/	/	-2.6
CSC1=N/C(=C\c2ccc(Cl)cc2)C(=O)N1N(C)C	1.7	-2.3	-0.4	-2.7	-2.2	-0.2
Cc1cc(C)n2c(Nc3c(C)cccc3C)c(-c3ccccn3)nc2n1	/	/	/	/	/	-1.7
O=C(O)CCn1cc(/C=C\C(=O)c2ccc(Cl)cc2)c(-c2cccc(Br)c2)n1	0.3	-5.1	23.8	9.5	?	/
CC1(C(=O)N2CCN(c3ccccc3)CC2)CC1(Cl)Cl (centres undefined)	0.8	-23.3	16.7	-0.3	96.2*	3.6
CCC(=O)N1CC[C@H]2[C@H](CO)Nc3ccc(C#Cc4ccccc4F)cc3[C@H]21	/	/	/	/	/	3.0

Source: PubChem
